Most compounds without a hit are left out; they make up all but 19% or so of the library.
DT40 TDP1 no CPT – qHTS for Inhibitors of human tyrosyl-DNA phosphodiesterase 1 (TDP1): qHTS in cells in absence of CPT; 15% of 420,000 active; AID 686978, 2013; DT40 Tdp1-/- hTDP1 cells, no CPT, ATP luminescence, 48 h; Potency, µM (doses to about 46.2 µM), without a hit: at the highest dose activity change, negative = growth inhibition, most hits filed as inhibitors; further: potency means the concentration at half of the fitted maximal effect; nearly all actives have a fitted effect of over 55% in size
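Growth of hTDP1-complemented DT40 Tdp1-knockout cells is measured by ATP luminescence after at least 48 hr compound exposure at 37 °C, with DMSO substituting for the 20 nM CPT used in the parallel screen.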
TDP1 cell CPT – qHTS for Inhibitors of human tyrosyl-DNA phosphodiesterase 1 (TDP1): qHTS in cells in presence of CPT; chicken DT40 Tdp1-/-;hTDP1 cells + 20 nM CPT, ATP luminescence, 48 h; Potency, µM (series often up to 46.2 µM), for the others: at the top dose activity change, negative = growth inhibition, usual class: inhibitors; 12% of 420,000 active; AID 686979, 2013; further: potency means the concentration at half of the fitted maximal effect; nearly all actives have a fitted effect of over 55% in size
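Chicken DT40 Tdp1-/- cells complemented with human TDP1, 400 cells/well, exposed to compounds plus 20 nM camptothecin for at least 48 h at 37 C; viability read as ATP content by CellTiter-Glo luminescence.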
IL1B secr inh – qHTS for Inhibitors of Inflammasome Signaling: IL-1-beta AlphaLISA Primary Screen; 4.7% of 360,000 active; activity change, % at 57.5 µM; THP-1 LPS/ATP IL-1B secretion, AlphaLISA, 16 h; hits give low values; in the data active means activity change below about -50%; inconclusive means mostly about -30% to -49%
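Secreted IL-1B measured by AlphaLISA bead assay after 16 h compound exposure of THP-1 cells; compounds (final up to 57.5 uM) added 1 h before LPS (250 ng/mL) and ATP (1.25 mM) stimulation; lower signal means less secretion.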
HT1080 IDH1KD tx – qHTS for induction of synthetic lethality in tumor cells producing 2HG: qHTS for the HT-1080-IDH1KD cell line | Potency, µM (titrated, usually from 46.1 µM), for the others: at the highest dose activity, negative = toxicity, usual class: cytotoxic | HT-1080 IDH1 knockdown viability, ATP luminescence, 48 h | 2% of 360,000 active;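 further: potency means the concentration at half of the fitted maximal effect; 0% = DMSO wells and -100% = cell-free medium wells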
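CellTiter-Glo luminescence after 48 h compound exposure at 37 degrees C of IDH1-knockdown HT-1080 cells in 5% FBS RPMI. %Activity scaled between DMSO wells and cell-free media wells, with curves fitted and assigned curve classes.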
HT1080NT lethal – qHTS for induction of synthetic lethality in tumor cells producing 2HG: qHTS for the HT-1080-NT fibrosarcoma cell line; HT-1080-NT fibrosarcoma viability, CellTiter-Glo ATP luminescence, 48 h; Potency, µM (doses to about 46.1 µM), for the others: at the top dose activity, negative = less viability, actives largely listed as cytotoxic; 1.6% of 360,000 active;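 further: NT is the 2HG producing partner of a matched IDH1 knockdown line; potency means the concentration at half of the fitted maximal effect; 0% = DMSO-treated cells and -100% = media-only wells without cells; nearly all actives have a fitted effect of over 55% in size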
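Toxicity toward the 2HG-producing NT line was scored as %Activity, normalised to DMSO and no-cell wells, from CellTiter-Glo luminescence after 48 hours' treatment.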
* marks the source's active call; other numbers are inactive results; ? = inconclusive; / = no result shown. Unless noted, the call rests on the fitted dose curve; in most records, active means well fitted curve in the direction sought with a large enough effect; inconclusive means small, poorly fitted or top-dose-only effect, or another doubt; inactive means no such curve, though single readings can be large; an effect the other way counts as inactive or inconclusive. Unless noted, on the % scale 0 is the no-effect control and ±100 the full control effect.

SMILES	DT40 TDP1 no CPT	TDP1 cell CPT	IL1B secr inh	HT1080 IDH1KD tx	HT1080NT lethal
CCN(CC)C(=O)C1=C(C)N(CCCOC)C(=O)C(CC(=O)NCCCCc2ccccc2)C1 (stereo not given)	-21%	-2%	7	3%	6%
COCCNc1ncncc1-c1c(C)noc1C	-4%	-10%	/	/	/
Cc1ccc(C(=O)NC(=S)Nc2ccc(Oc3ccc(Cl)cc3)cc2)cc1	21µM*	?	0	-7%	-2%
Cc1sc2ncnc(NCCN3CCOCC3)c2c1C	18µM*	13µM*	4	-23%	-18%
CCc1ccc(NC(=O)CCC(=O)Nc2nnc(C(F)(F)F)s2)cc1	0%	-19%	12	4%	1%
Cc1ccccc1OCC(=O)Nc1ccc2c(c1)Cc1ccccc1-2	-17%	-6%	-8	?	-6%
Fc1ccc(-c2cc(C(F)(F)F)nc(NCc3cccs3)n2)cc1	?	-17%	-8	0%	-2%
Cc1oc2ccc(O)c(CN3CCCC3)c2c1C(=O)Nc1cccc(Cl)c1C	21µM*	16µM*	/	/	/
CCc1nn(CC(=O)N2CCN(c3cccc(C)c3)C(C)C2)c(=O)c2cc3sccc3n12 (stereo not given)	23µM*	21µM*	/	/	/
Cc1[nH]c2ccccc2c1/C=N/Nc1ccc([N+](=O)[O-])cc1	?	?	?	?	9.2µM*
CCOC(=O)N1CCN(C(=O)CN(c2cc(Cl)ccc2OC)S(=O)(=O)c2ccccc2)CC1	?	-13%	-28	3%	-1%
COc1ccccc1-c1cc(C(=O)N2CCOCC2)no1	18%	11%	-12	3%	-3%
COc1cccc(CNC(=O)c2cc(-c3cccs3)nc3ccccc23)c1	-26%	-14%	/	/	/
COc1ccccc1-c1cc(NC(C)=O)c2ncc(-c3cccc(C(F)(F)F)c3)n2c1	21µM*	23µM*	-4	?	?
Cc1nc(NC(=O)CC(C)C)sc1-c1csc(Nc2ccc(Cl)cc2Cl)n1	18µM*	?	7	?	?
NC(=O)C1=C[C@@H](c2ccc(Br)cc2)C[C@@H](OCc2ccc(CO)cc2)O1	?	?	21	0%	-2%
COc1ccc2oc(=O)c(C(=O)N3CCN(c4ccc(C)cc4)CC3)cc2c1	?	-23%	/	/	/
CSc1cccc(NC(=S)NC(=O)CCc2ccccc2)c1	-6%	?	42	-20%	-17%
OCC1CCCN(c2nc(CN3CCCCC3)nc3scc(-c4ccccc4)c23)C1 (stereo not given)	?	15µM*	-6	-14%	-18%
COc1ccc(-n2c(=O)c3c4c(sc3n(CC(=O)C(C)(C)C)c2=O)CCCC4)c(OC)c1	?	15µM*	/	/	/
O=S(=O)(c1ccc(-c2csc(=Nc3ccc(OC(F)(F)Cl)cc3)n2CCCO)cc1)N1CCCC1	2.3µM*	2.9µM*	/	/	/
CCC(=O)Nc1ccc2nc(SCC(=O)N3CCOCC3)sc2c1	-7%	1%	0	3%	-6%
COc1ccc(/C=N/NC(=O)CCn2nc(C)cc2C)cc1	-13%	13%	20	6%	0%
Cc1cc(C)n(-c2ccc(NC(=O)C3CCN(Cc4ccc(C)o4)CC3)cc2)n1	?	-27%	10	0%	-3%
Nc1nonc1-c1nc2ccccc2n1Cc1ccccc1	29µM*	?	?	?	?
SMILES	DT40 TDP1 no CPT	TDP1 cell CPT	IL1B secr inh	HT1080 IDH1KD tx	HT1080NT lethal
COc1cc2ccccc2cc1C(=O)N/N=C/c1ccc2c(c1)OCO2	2.6µM*	4.6µM*	51	?	?
O=C(CCC(=O)OCCOc1ccccc1)OCCOc1ccccc1	-7%	-32%	0	9%	26%
COc1ccc(NC(=O)c2nc(C)c(C3(C)CC(c4ccccc4)=NO3)s2)cc1 (stereo not given)	5.8µM*	1µM*	54	?	?
CCCCN1CC(=O)N2[C@H]3c4ccc(OC)cc4OC[C@@H]3[C@H](c3ccccc3)[C@]2(C)C1=O	23µM*	?	-5	0%	0%
CCOC(=O)C1(Cc2cccc(F)c2)CCN(Cc2ccon2)CC1	?	4%	8	10%	0%
Cc1ccc(C(=O)N/C(=C\c2cccs2)C(=O)NCCc2c[nH]c3ccccc23)cc1	?	?	-63*	-3%	-8%
CCN(CC(=O)N1CCOCC1)S(=O)(=O)c1ccc(F)cc1	-1%	6%	1	8%	6%
O=C(c1ccc(Br)cc1)N(c1ccccn1)C1CCCCC1	15µM*	?	-2	0%	5%
O=C(C1CCC(CNS(=O)(=O)c2cccs2)CC1)N1CCN(c2ccc(F)cc2)CC1 (stereo not given)	21µM*	?	?	-17%	-13%
CCOCCCNC(=S)N1CCC(NC(=O)C23CC4CC(CC(C4)C2)C3)CC1	-21%	-11%	-2	-4%	0%
CN(CC(=O)Nc1ccccc1Br)C(=O)C1CCN(C(=O)c2ccc(Cl)cc2)CC1	-10%	-5%	-7	-1%	0%
CC1CCCN(S(=O)(=O)c2ccc(NC(=O)CN3CCCCC3)cc2)C1 (stereo not given)	-24%	-26%	-4	2%	-1%
CCOc1ccc(NC(=O)/C=C\C(=O)N(c2ccc(C(C)C)cc2)C(C(=O)NCc2ccco2)c2ccc(F)cc2)cc1 (stereo not given)	13µM*	5.2µM*	/	/	/
O=C(CCc1ccccc1Cl)Nc1cc(S(=O)(=O)N2CCOCC2)ccc1N1CCCC1	18µM*	15µM*	-13	-8%	-10%
Cc1ccc2oc(=O)n(CCNC(=O)Nc3ccccc3Cl)c2c1	?	18µM*	/	/	/
COCc1ccc(CN2CCC(C(=O)Nc3cccc(-c4cscn4)c3)CC2)o1	-25%	?	-73*	-1%	3%
CCN(CC)C(=O)CSc1nc2cc3c(cc2c(=O)n1CCCC(=O)NCc1ccc(OC)cc1)OCO3	?	?	-26	16%	13%
NC(=O)c1ccccc1NC(=O)CN1CCN(Cc2ccccc2)CC1	-3%	-8%	9	11%	6%
CCc1ccc(N(CC(=O)NC(C)(C)C)C(=O)CNC(=O)c2cccs2)cc1	0%	-3%	-3	13%	8%
C[C@]12c3[nH]c4ccc(Cl)cc4c3CCN1C(=O)[C@@H](CC(=O)NCc1cccc(C(F)(F)F)c1)C[C@@H]2C(=O)N1CCOCC1	?	?	-56*	?	-26%
CC(C)(C)OC(=O)N1CCC(c2c(C(=O)N3CCN(C(=O)c4ccco4)CC3)cnn2-c2cccc(Cl)c2)CC1	?	?	-17	6%	11%
O=C(c1ccco1)c1nnn(Cc2ccccc2)c1-c1ccccc1	21µM*	?	-3	?	-19%

Source: PubChem BioAssay
